The list is not random: actives were taken first. Their share in the collection is about 3.1%.
BRCT PPI red – disrupts BRCA1 BRCT binding to phosphoprotein, red fluorophore readout. Potency, µM (highest dose often 76.9 µM), for inactives: at the highest dose activity change, negative = inhibition, actives largely listed as inhibitors. actives 0.03% (n = 75,000). BRCT-phosphopeptide binding, red fluorescence polarization; also: % is scaled to controls: 0 for no effect and ±100 for the full control effect
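Fluorescence polarization: 100 nM His-tagged BRCA1 BRCT with 100 nM TAMRA-labelled phospho-BACH1 decapeptide, phosphate buffer pH 7.3 with 150 mM NaCl, DTT, 0.01% Tween 20; 12 min RT. Binding inhibition seen as FP decrease.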
BRCT inh green – blocks human BRCA1 BRCT binding to phosphopeptide, green readout; P38398; actives 0.05% (n = 75,000); BRCA1 BRCT-phosphopeptide binding, green fluorescence polarization; Potency, µM (highest dose often 76.9 µM), for the others: top-dose activity change, negative = inhibition, hits mostly inhibitors; AID 875;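 also: potency is read from the fitted curve at half-maximal effect; plate controls were peptide without protein for full effect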
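Fluorescence polarization: His-tagged BRCT (~35 kDa BRCA1 C-terminus, 250 nM) bound to 100 nM fluorescein-labeled phosphorylated 10-aa BACH1 peptide, pH 7.3 phosphate buffer with DTT and Tween 20. Compounds incubated 12 min at room temperature; inhibition read as lowered polarization.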
Pol III holo inh – blocks replication by bacterial DNA polymerase III holoenzyme; reconstituted DNA polymerase III holoenzyme replication, biochemical; Potency, µM (titrated, usually from 57.1 µM), without a hit: top-dose activity change, negative = inhibition; actives 0.25% (n = 71,000); also: potency is read from the fitted curve at half-maximal effect; % is scaled to controls: 0 for no effect and ±100 for the full control effect
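Reconstituted *E. coli* holoenzyme (0.35 nM Pol III, 1 nM beta, 154 nM SSB, 2 nM primase) was preincubated with compound for 15 min at RT. Synthesis on 1.4 nM ssM13Gori ran 35 min, then was stopped with PicoGreen/EDTA and read as dsDNA fluorescence.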
YjeE inh – YjeE (TsaE) inhibition, E. coli | purified YjeE enzyme, qHTS inhibition assay | AID 605 | Potency, µM | actives 0.05% (n = 71,000) | P0AF67
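Fluorescence polarization of a BODIPY Texas Red–ADP probe (2 uM) bound to purified YjeE (10 uM) was read after 15 min room-temperature incubation with compounds. Loss of polarization marks inhibitors; ADP serves as titrated control.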
Tau fil binding – binds recombinant human tau filaments; actives 2% (n = 71,000); Potency, µM (doses to about 57.1 µM), for inactives: at the top dose activity change, negative = inhibition; recombinant tau filaments, thioflavin S fluorescence, 15 h; filaments grown with octadecylsulfate alongside compound; P10636;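 also: potency is read from the fitted curve at half-maximal effect; % is scaled to controls: 0 for no effect and ±100 for the full control effect; actives lower thioflavin S fluorescence by blocking filaments or displacing dye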
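ThS-based fibril read: tau 1 uM final, inducer ODS 30 uM final, 37 C for 15 h, ex 450/em 510 nm.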
ALOX15 inhib – 15-hLO (ALOX15) enzyme inhibition. P16050. purified 15hLO-1, xylenol orange hydroperoxide absorbance. Potency, µM (doses to about 57.1 µM), for inactives: at the highest dose activity change, negative = inhibition, actives largely listed as inhibitors. actives 1.4% (n = 74,000). AID 887; also: potency is read from the fitted curve at half-maximal effect; % is scaled to controls: 0 for no effect and ±100 for the full control effect; nearly all actives have a fitted effect of over 55% in size
Target sequence (P16050 whole entry, looked up): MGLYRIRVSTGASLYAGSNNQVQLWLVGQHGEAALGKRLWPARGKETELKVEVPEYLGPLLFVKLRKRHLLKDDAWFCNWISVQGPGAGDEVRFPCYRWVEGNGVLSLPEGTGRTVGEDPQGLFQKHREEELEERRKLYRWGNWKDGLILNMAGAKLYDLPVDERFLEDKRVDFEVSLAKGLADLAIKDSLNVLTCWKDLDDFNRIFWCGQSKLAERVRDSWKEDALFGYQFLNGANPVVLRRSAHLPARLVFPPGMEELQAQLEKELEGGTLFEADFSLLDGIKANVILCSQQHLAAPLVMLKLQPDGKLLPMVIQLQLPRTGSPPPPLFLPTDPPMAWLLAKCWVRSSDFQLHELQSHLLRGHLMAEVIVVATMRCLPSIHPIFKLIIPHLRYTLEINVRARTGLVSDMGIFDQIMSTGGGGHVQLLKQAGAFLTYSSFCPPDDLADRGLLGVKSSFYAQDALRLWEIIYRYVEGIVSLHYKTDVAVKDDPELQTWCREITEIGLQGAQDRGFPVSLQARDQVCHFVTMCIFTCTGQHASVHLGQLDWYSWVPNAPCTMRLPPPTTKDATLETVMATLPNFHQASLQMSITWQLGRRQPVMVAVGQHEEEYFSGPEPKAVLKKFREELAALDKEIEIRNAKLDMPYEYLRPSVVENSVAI
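Purified human 15hLO-1 (40 nM final) in 25 mM Hepes pH 7.5, 0.01% Triton X-100 was preincubated with compound 15 min at room temperature, then reacted 6 min with 50 uM arachidonic acid; hydroperoxide detected by Fe-XO, 573/405 nm absorbance ratio.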
The depositor's hits bear a star; i = inactive; u = inconclusive; x = no result given; ! = not confirmed by another sample; [ ] = dose if it differs, or a comment. Calls follow the shape of the dose curve; as a rule, active = well fitted curve in the direction sought with a large enough effect; inconclusive = small, poorly fitted or top-dose-only effect, or another doubt; inactive = no such curve, though single readings can be large; an effect the other way counts as inactive or inconclusive.

SMILES | BRCT PPI red | BRCT inh green | Pol III holo inh | YjeE inh | Tau fil binding | ALOX15 inhib
CC(CN(C)C)CN1c2ccccc2Sc2ccccc21 (stereo not drawn) | -1% | -2%[3.08 µM] | x | x | x | -5%
C=CCN1C(=O)CS/C1=C(\C#N)S(=O)(=O)c1ccc(C)cc1 | 11% | 20% | 0% | i | 16µM* | -18%
O=c1c(-c2cc(O)c(O)c(O)c2)coc2cc(O)c(O)c(O)c12 | -3% | 1%[3.08 µM] | x | x | x | 10µM*
O=C1Nc2cccnc2Sc2ccccc21 | 0% | -2% | -4% | i | -4% | 16µM*
Cn1c(NCc2ccco2)nc2ccccc21 | -1% | 0% | -2% | i | 16µM* | -28%
COc1ccc(-c2cc(OC)c3c(C)oc(C)c3c(=O)c2)cc1OC | -2% | 1% | -3% | i | 25µM* | -23%
CCCN1C[C@@H](CSC)C[C@H]2c3cccc4[nH]cc(c34)C[C@@H]21 | -1% | -2% | 0% | i | 59% | -3%
CCN(CC)CCCCNC(=O)c1ccc(Cc2nc3ccccc3[nH]2)cc1 | 1% | 0% | x | x | x | 1%
CCCCCC[C@@H]([C@@H](C)O)n1cnc2c(N)ncnc21 | -8% | -6% | -1% | i | u | 13µM*
Cc1noc(C)c1-c1nc(NCc2cccs2)c2ccccc2n1 | 0% | -3% | 0% | i | 83% | 13µM*
C[C@@]12CC[C@H]3[C@H](CC=C4C[C@@H](O)CC[C@@]43C)[C@@H]1CC[C@@H]2N(CCO)CCO | 1%[15.4 µM] | 0%[15.4 µM] | -13%[11.4 µM] | i | 15%[11.4 µM] | 5%[11.4 µM]
Cc1ccc2c(c1)c(C)c(C)n2CC(O)CN1CCOCC1 (stereo not drawn) | -6% | 8% | -7% | i | -28% | u
O=C(Nc1ccc(Cl)cc1C(=O)Nc1ccncc1)c1ccco1 | -2% | 1% | 2% | i | -17% | 2.5µM*
CC[C@@H]1OC(=O)[C@@H](C)[C@H](O[C@@H]2C[C@@](C)(OC)[C@@H](O)[C@H](C)O2)[C@H](C)[C@H](O[C@@H]2O[C@@H](C)C[C@@H](N(C)C)[C@H]2O)[C@@](C)(O)C[C@H](C)C(=O)[C@@H](C)[C@H](O)[C@@]1(C)O | x | x | -4% | i | u | x
Cc1ccc(-c2nc3nc4ccccc4nc3n2Cc2ccco2)cc1 | -2% | 2% | -2% | i | 16µM* | u
Cc1ccc(C2NC(=O)c3c(sc4c3CCN(C)C4)N2)s1 (stereo not drawn) | -2% | 23% | 4% | i | i | u
COc1cc(S(=O)(=O)Nc2ccccc2C)ccc1Cl | 1% | 1% | -4% | i | 13µM* | -25%
CCN1CCN(c2cc(C)c3cc(NC(=O)c4ccc(Br)o4)ccc3n2)CC1 | -1% | -2% | -11% | i | 53% | -7%
CCOc1ccccc1C(=O)Nc1cc(OC)ccc1OC | 0% | -3% | x | x | x | -12%
COc1ccccc1-c1nccc(NCc2cccs2)n1 | -3% | 1% | -11% | i | -23% | 10µM*
Cc1cn([C@@H]2C[C@H](N=[N+]=N)[C@H](CO)O2)c(=O)[nH]c1=O | 0%[34.4 µM] | -1%[34.4 µM] | -5%[25.6 µM] | i | 3%[25.6 µM] | 7%[25.6 µM]
O=C(c1cc(-c2ccco2)nn1-c1cccc(Cl)c1)N1CCCCC1 | 0% | 3% | -7% | i | u | 7.9µM*
Cc1cc(NC(=O)CCCC(=O)NCc2cccs2)no1 | -1% | -5% | u | i | 164% | 20µM*
Cc1ccc(C(=O)O[C@@H](C(=O)O)[C@@H](OC(=O)c2ccc(C)cc2)C(=O)O)cc1 (tested in a mixture with another compound) | -1% | -2% | -3% | i | 7% | 18%
c1nc(NC2CC2)c2cc(-c3ccoc3)ccc2n1 | 1% | 0% | -6% | i | 58% | u
SMILES | BRCT PPI red | BRCT inh green | Pol III holo inh | YjeE inh | Tau fil binding | ALOX15 inhib
N#Cc1cc2nc(O)c(O)nc2cc1[N+](=O)[O-] | -2% | -3% | -4% | i | 40µM*! | u
CCCn1c(-c2ccc(F)cc2)nc2c(N3CCN(C)CC3)nc(C)nc21 | 0% | -2% | -5% | i | 24% | 20µM*
CCN(CC)CCCC(C)n1c(-c2ccccc2)nc2c(NCCOC)nc(C)nc21 (stereo not drawn) | 0% | -3% | 2% | i | 4% | 4%
COc1ccccc1CNc1ncncc1-c1ccoc1 | -3% | 6% | -3% | i | -8% | 10µM*
CCOc1ccccc1C(=O)Nc1cc(Cl)ccc1O | 1% | -3% | 1% | i | 112% | 10µM*
COc1ccc(O)c(-c2cc(-c3cccs3)[nH]n2)c1 | 0% | -1% | -3% | i | -7% | 25µM*
CN(C)Cc1ccccc1-c1cc(NCc2cccs2)ncn1 | -2% | 0% | -4% | i | 5% | 12%
COc1ccc(N2CCN(Cc3cc(=O)oc4c3ccc3ccccc34)CC2)cc1 | 1% | -1% | -7% | i | -14% | -3%
COC(=O)c1ccc2c(c1)NC(=O)C(N1CCCC1)S2 (stereo not drawn) | 0% | 5% | -2% | i | 0% | -7%
O=C(O)[C@H](Cc1ccccc1)N1Cc2ccccc2C1=O | 1% | -1% | -6% | i | -9% | u
CCCCCCCCCCCC1=C(O)C(=O)C=C(O)C1=O | -17% | -6% | 6.3µM*! | i | 3.2µM* | 5µM*
CN1CCc2c(sc3c2c(=O)n(-c2ccccc2)c2nncn32)C1 | -1% | -1% | -16% | i | -10% | u
C[C@@H]1O[C@@H](OC[C@@H]2O[C@@H](Oc3c(-c4ccc(O)c(O)c4)oc4cc(O)cc(O)c4c3=O)[C@H](O)[C@H](O)[C@@H]2O)[C@H](O)[C@H](O)[C@@H]1O | x | x | -6% | i | u | x
COc1ccc2nc3sc(C(=O)NCc4cccs4)c(N)c3cc2c1 | 0% | 4% | -10% | i | u | 20µM*
Cn1cc(C2NC(=O)c3c(sc4c3CCCC4)N2)c2ccccc21 (stereo not drawn) | -3% | 1% | 1% | i | 3.2µM* | -15%
CS(=O)(=O)NCCC1=CCCCC1 | -1% | -3% | -1% | i | -12% | 20µM*
CCCc1ncc(C(=O)c2ccc(OC)cc2)n1C | 0% | -1% | -6% | i | 0% | 10µM*
COC(=O)C1=C(C)NC(=O)CC1c1ccccc1F (stereo not drawn) | -2% | -3% | 3% | i | 2% | 8%
COc1ccc(C2CC(=O)N3CN(c4ccc(C)c(Cl)c4)CSC3=C2C#N)cc1OC (stereo not drawn) | -1% | 0% | -4% | i | -14% | 3.2µM*
COc1ccc(NC(=O)c2cc(-c3ccc(O)cc3)on2)cc1OC | 0% | 0% | -3% | i | 109% | -4%

Bioassay records deposited in PubChem by National Center for Advancing Translational Sciences (NCATS).
